Consider 5 compounds from PubChem BioAssay.

Experiment [1] relates to PRMT1 (protein arginine N-methyltransferase 1). Put plainly: small molecules binding arginine methyltransferase PRMT1 – biochemical, small-molecule microarray, 635 nm fluorescence, primary screen (AID 1088).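 Also: binding of Prmt1 protein to compounds spotted on small-molecule microarray slides.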 As to conditions: higher = more signal.
A short description of experiment [2]: growth effects on S. cerevisiae YJM789 – YJM789 clinical isolate, OD600, 24 h, basal, primary screen (AID 1089).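 Also: growth of clinical yeast isolate S. cerevisiae YJM 789 seeded 1000 cells per well; test concentration not given here.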 The note with it: higher = more signal, called active from +8 up or from −8 down.
Experiment [3] is described as follows: S. pombe growth modifiers, basal conditions – strain 972, OD600, 24 h, no modulator, primary screen (AID 1090).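 Also: basal condition with compound alone and no growth modifier present; test concentration not given here.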 As to conditions: S. pombe 972 growth, higher = more signal, called active from +8 up or from −8 down.
A short description of experiment [4]: budding yeast growth modifiers under rapamycin – strain BY4716, OD600, 96 h, primary screen (AID 1091). Also: test concentration not given here. As to conditions: S. cerevisiae BY4716 + rapamycin, higher = more signal, called active from +8 up or from −8 down.
For experiment [5], the target named is Torsin-1A-interacting protein 2 (Homo sapiens) (UniProt Q8NFQ8). As to the kind of experiment: small molecules binding lysate-expressed LULL1 – cell lysate, human LULL1 lysate, 635/667 nm fluorescence, primary screen (AID 1092).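 Also: probe is lysate of COS7 cells overexpressing human LULL1; score merges per-feature 667 nm fluorescence with signal-to-noise.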 As to conditions: small-molecule microarray, hLULL1 lysate binding, 635 nm fluorescence; higher = more signal.
Sequence of Torsin-1A-interacting protein 2 (Homo sapiens) (Q8NFQ8 whole entry, looked up): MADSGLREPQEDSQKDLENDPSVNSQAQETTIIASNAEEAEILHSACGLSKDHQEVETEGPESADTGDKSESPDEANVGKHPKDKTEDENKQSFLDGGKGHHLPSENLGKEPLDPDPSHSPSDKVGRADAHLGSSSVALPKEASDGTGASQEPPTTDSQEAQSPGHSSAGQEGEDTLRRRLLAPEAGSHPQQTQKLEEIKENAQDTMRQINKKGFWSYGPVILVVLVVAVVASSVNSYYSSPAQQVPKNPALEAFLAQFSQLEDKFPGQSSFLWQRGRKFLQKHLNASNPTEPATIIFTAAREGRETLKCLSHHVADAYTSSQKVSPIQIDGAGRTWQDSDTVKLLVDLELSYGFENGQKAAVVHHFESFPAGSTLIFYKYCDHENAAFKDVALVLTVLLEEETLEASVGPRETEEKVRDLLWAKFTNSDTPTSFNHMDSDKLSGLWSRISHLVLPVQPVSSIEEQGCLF
Experiment [6] is described as follows: optical density change of DRC41 E. coli – strain DRC41, OD650, 24 h, E. coli filamentation project, primary screen (AID 1093).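 Also: MC1000 strain lacking acrAB efflux and sulA so SOS filamentation is blocked; test concentration not given here.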 The note with it: E. coli DRC41 growth, higher = more signal, called active from +8 up or from −8 down.
Experiment [7] can be described thus: probe aLefty2 binding to arrayed compounds – biochemical, biotinylated probe, 635/667 nm fluorescence, primary screen (AID 1094).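 Also: score merges spot fluorescence near 667 nm with spot signal-to-noise ratio.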 The note with it: small-molecule microarray, higher = more signal.
In experiment [8] the test system is Noggin (protein binding on small-molecule microarray). Put plainly: small molecules binding Noggin protein – biochemical, 635/667 nm fluorescence, primary screen (AID 1095).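 Also: score merges 667 nm feature fluorescence with signal to noise over triplicate slides.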 The note with it: 635 nm fluorescence, higher = more signal.
The target in experiment [9] is Neurogenic locus notch homolog protein 3 (Homo sapiens) (UniProt Q9UM47). Put plainly: small molecules binding NOTCH3 protein – biochemical, 635/667 nm fluorescence, primary screen (AID 1096). The note with it: small-molecule microarray, 635 nm fluorescence, higher = more signal.
Sequence of Neurogenic locus notch homolog protein 3 (Homo sapiens) (Q9UM47 whole entry, looked up): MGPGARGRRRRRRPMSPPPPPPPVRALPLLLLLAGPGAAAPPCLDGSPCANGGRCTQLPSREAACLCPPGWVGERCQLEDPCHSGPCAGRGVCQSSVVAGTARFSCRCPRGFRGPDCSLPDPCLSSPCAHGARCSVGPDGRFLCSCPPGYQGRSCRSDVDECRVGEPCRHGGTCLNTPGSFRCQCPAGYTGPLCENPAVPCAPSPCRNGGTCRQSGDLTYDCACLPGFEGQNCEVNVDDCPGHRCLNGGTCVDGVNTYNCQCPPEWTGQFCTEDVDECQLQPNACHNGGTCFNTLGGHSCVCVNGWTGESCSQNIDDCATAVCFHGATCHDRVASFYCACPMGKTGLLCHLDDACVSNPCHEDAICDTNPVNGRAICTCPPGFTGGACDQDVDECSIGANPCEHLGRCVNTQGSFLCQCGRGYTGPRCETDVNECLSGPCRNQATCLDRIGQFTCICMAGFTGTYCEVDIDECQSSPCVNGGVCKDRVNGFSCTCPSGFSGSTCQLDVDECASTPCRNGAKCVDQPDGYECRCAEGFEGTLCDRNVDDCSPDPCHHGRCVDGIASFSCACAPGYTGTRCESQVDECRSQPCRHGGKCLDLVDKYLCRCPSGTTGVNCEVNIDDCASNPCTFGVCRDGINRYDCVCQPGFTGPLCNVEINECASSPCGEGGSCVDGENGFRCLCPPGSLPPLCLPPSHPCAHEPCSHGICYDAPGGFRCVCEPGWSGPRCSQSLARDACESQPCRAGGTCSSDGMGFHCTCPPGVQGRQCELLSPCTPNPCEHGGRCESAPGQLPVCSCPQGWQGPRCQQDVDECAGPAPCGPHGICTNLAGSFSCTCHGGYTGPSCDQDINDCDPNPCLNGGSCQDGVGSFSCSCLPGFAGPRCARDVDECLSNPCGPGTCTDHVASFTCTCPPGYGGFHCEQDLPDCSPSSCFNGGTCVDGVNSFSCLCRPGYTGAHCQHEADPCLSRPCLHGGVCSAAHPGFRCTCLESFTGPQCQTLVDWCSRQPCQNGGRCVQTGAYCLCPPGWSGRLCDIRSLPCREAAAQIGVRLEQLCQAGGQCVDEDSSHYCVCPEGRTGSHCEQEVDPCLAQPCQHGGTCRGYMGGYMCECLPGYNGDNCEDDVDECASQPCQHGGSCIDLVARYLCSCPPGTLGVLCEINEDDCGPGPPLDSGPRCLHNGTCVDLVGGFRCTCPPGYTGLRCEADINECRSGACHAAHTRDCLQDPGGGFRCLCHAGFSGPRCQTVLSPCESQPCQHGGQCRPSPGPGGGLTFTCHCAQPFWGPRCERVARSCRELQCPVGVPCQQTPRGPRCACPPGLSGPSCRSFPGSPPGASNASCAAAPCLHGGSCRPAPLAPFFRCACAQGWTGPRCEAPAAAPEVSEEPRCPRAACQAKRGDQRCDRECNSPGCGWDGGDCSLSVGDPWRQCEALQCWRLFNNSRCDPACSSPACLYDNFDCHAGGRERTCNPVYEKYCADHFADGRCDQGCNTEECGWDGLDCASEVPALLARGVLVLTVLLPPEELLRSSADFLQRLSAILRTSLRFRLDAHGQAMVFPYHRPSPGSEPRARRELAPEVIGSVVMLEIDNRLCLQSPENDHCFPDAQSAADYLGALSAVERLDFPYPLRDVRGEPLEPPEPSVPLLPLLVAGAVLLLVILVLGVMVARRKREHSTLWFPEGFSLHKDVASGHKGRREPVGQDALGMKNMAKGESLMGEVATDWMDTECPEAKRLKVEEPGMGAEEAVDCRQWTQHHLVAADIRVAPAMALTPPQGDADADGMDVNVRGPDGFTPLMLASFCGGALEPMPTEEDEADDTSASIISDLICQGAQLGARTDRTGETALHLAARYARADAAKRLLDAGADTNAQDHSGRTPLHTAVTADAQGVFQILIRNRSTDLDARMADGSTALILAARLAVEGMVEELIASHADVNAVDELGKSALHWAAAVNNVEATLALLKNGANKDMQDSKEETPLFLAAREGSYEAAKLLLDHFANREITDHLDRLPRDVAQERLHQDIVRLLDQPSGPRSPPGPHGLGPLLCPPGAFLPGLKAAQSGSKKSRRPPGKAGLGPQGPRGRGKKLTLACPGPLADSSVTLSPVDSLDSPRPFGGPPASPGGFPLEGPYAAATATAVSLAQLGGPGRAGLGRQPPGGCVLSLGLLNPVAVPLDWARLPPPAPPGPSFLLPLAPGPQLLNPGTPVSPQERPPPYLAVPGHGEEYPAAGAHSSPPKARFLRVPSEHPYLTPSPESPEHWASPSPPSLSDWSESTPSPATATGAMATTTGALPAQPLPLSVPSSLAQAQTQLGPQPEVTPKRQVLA
Experiment [10] in a line: probe aEGFR binding to arrayed compounds – biochemical, biotinylated probe, 635/667 nm fluorescence, primary screen (AID 1097).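 Also: probe is a biotinylated anti-EGFR antibody binding compounds printed on slides; score combines fluorescence near 667 nm and signal to noise of each spot.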 As to conditions: small-molecule microarray, higher = more signal.
Experiment [11] deals with Plasmodium falciparum Sir2 (PF13_0152, Sir2A). Put plainly: Plasmodium falciparum Sir2A binding compounds – biochemical, small-molecule microarray, 635 nm fluorescence, primary screen (AID 1098).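 Also: score merges spot fluorescence intensity with its signal-to-noise ratio.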 The note with it: fluorescence 635 nm, higher = more signal.
Experiment [12] is described as follows: probe aDKK1 binding to arrayed compounds – biochemical, biotinylated probe, 635/667 nm fluorescence, primary screen (AID 1099).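 Also: score merges 667nm spot fluorescence with signal to noise across triplicate slides; reference of the scale not given here.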 The note with it: small-molecule microarray, higher = more signal.
The nature of experiment [13]: probe aCHRDL2 binding to arrayed compounds – biochemical, biotinylated probe, 635/667 nm fluorescence, primary screen (AID 1100). The note with it: small-molecule microarray, higher = more signal.
Experiment [14] can be described thus: change in splice reporter luminescence, either direction, cell-based, HEK293, spliceosome inhibition project, primary screen (AID 1101).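 Also: HEK293 cells carrying a splicing-competent luciferase reporter gene; test concentration not given here.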 The note with it: HEK293 splicing luciferase reporter, 24 h, higher = more signal, called active from +8 up or from −8 down.
In experiment [15] the target is Fibroblast growth factor 10 (Homo sapiens) (UniProt O15520). As to the kind of experiment: compounds binding fibroblast growth factor 10 – biochemical, small-molecule microarray, 635 nm fluorescence, primary screen (AID 1102). The note with it: FGF10 binding, fluorescence 635 nm, higher = more signal.
Sequence of Fibroblast growth factor 10 (Homo sapiens) (O15520 whole entry, looked up): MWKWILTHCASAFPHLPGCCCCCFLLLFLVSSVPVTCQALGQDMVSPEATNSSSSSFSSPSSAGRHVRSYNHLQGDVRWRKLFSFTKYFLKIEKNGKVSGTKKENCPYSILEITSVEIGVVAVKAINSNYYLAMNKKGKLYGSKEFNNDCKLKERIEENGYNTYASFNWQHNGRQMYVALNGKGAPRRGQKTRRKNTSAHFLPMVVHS
Experiment [16] has as its system glycogen synthase kinase-3 (GSK3A per assay name; protocol says GSK3B). As to the kind of experiment: compounds binding glycogen synthase kinase-3 – biochemical, small-molecule microarray, 635 nm fluorescence, GSK3A, primary screen (AID 1103). Also: the record names both GSK3A and GSK3B. The note with it: fluorescence 635 nm, higher = more signal.
Experiment [17] addresses Epidermal growth factor receptor (Homo sapiens) (UniProt P00533). As to the kind of experiment: compounds binding epidermal growth factor receptor – biochemical, small-molecule microarray, 635 nm fluorescence, primary screen (AID 1104).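 Also: score merges 667 nm emission intensity with spot signal to noise over triplicate slides.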 As to conditions: EGFR binding, higher = more signal.
The target in experiment [18] is Follistatin-related protein 3 (Homo sapiens) (UniProt O95633). Put plainly: compounds binding follistatin-related protein 3 – biochemical, small-molecule microarray, 635 nm fluorescence, primary screen (AID 1105).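 Also: score merges emission near 667 nm and signal to noise per printed spot across three slides.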 As to conditions: FSTL3 binding, higher = more signal.
Sequence of Follistatin-related protein 3 (Homo sapiens) (O95633 whole entry, looked up): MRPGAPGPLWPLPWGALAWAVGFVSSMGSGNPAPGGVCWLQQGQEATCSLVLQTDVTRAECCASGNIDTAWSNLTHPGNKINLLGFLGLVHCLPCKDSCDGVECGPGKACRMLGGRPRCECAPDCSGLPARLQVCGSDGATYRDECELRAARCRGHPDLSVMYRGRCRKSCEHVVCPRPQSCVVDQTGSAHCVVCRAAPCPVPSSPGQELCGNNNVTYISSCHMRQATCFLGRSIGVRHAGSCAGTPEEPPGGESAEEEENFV
The target in experiment [19] is Dickkopf-related protein 1 (Homo sapiens) (UniProt O94907). As to the kind of experiment: small molecules binding DKK1 protein – biochemical, small-molecule microarray, 635 nm fluorescence scan, primary screen (AID 1106).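 Also: score merges emission near 667 nm with signal to noise over three replicate slides.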 As to conditions: higher = more signal.
Sequence of Dickkopf-related protein 1 (Homo sapiens) (O94907 whole entry, looked up): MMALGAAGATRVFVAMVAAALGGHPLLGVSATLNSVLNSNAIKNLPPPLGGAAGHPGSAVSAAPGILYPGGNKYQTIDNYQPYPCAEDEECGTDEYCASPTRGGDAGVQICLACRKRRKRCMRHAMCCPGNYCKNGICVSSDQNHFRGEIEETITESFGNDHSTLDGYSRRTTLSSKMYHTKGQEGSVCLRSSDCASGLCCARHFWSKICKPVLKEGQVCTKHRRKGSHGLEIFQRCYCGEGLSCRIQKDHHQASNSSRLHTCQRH
Experiment [20] deals with Inhibin beta A chain (activin A). Put plainly: small molecules binding activin A – biochemical, small-molecule microarray, 635 nm fluorescence scan, primary screen (AID 1107).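 Also: mouse activin A protein probed at 4.33 µg/mL on printed slides; score merges bound-protein fluorescence near 667 nm with spot signal-to-noise.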 The note with it: INHBA, higher = more signal.

SMILES strings stand for the structures. Activity calls are given as the source filed them.

Sequence of Epidermal growth factor receptor (Homo sapiens) (P00533 whole entry, looked up): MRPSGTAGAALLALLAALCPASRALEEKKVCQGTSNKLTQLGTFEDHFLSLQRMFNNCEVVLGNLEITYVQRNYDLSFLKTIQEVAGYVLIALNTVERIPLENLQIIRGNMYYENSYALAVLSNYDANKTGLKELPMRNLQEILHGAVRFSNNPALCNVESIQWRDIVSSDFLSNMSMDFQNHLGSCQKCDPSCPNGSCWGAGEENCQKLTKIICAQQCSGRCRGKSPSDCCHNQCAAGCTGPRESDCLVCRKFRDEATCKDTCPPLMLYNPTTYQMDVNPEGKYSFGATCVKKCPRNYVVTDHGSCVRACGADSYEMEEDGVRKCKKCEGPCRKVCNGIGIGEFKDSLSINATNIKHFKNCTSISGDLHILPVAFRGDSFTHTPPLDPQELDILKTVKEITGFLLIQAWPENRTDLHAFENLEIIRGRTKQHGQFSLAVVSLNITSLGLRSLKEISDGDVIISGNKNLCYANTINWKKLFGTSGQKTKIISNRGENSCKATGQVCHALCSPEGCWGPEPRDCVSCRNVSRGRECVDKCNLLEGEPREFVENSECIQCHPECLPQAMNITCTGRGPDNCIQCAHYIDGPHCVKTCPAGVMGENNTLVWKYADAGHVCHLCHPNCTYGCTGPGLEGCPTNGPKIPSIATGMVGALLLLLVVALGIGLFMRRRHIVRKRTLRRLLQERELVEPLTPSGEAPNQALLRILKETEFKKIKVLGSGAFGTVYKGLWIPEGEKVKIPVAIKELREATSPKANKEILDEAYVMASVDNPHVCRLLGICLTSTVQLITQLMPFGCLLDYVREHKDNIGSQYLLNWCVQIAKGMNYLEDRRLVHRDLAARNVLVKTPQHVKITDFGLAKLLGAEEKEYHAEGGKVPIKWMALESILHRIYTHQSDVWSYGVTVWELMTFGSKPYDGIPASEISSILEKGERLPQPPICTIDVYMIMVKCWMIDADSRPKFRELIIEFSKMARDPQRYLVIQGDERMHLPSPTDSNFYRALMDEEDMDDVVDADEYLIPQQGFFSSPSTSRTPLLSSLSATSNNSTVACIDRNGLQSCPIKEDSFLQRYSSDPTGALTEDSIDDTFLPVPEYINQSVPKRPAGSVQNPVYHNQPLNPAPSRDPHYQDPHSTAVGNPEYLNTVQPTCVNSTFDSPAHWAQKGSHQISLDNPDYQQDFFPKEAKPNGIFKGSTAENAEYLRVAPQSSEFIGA

For `CON=C(C)CCN1CCCCc2nc(C)c(C)cc21`, the composite z-score in [1] was determined as 0.46; in [5], 0.799; in experiment [7] it was 0.0945; in experiment [8], 0.572; in [9] it was 0.397; in experiment [10], 0.0978. The composite z-score in [11] is 0.636; in [12], -0.144; in experiment [13], -0.0831; in experiment [15], 0.443; in experiment [16], 0.213; in [17], 0.657. The results for the composite z-score in [18], in experiment [19] and in [20] were 0.507, 0.881 and 1.52, respectively. Moreover, the z-score was -0.114 (inactive) in [2]; -0.0037 (inactive) in experiment [3]; -0.508 (inactive) in experiment [4]; 0.165 (inactive) in experiment [6]; 0.248 (inactive) in experiment [14].

Take `COC(=O)[C@@H]1CC[C@H](C)[C@@H](c2ccc(Br)cc2)N1C[C@H](O)CN=[N+]=[N-]`: the composite z-score in experiment [1] was -0.164; in experiment [5], 0.512; in experiment [7], -0.181; in experiment [8], -0.133; in experiment [9], -0.0269; in experiment [10] it was -0.139. Also, the composite z-score is 0.0722 in experiment [11]; -0.234 in [12]; 0.0248 in experiment [13]; 0.248 in [15]; -0.154 in [16]; 0.385 in experiment [17]. In addition, the results for the composite z-score in experiment [18], in [19] and in experiment [20] were -0.347, -0.148 and 0.616, respectively. Further, the z-score in experiment [2] was -0.209 (inactive); in [3], -4.62 (inactive); in experiment [4], -2.03 (inactive); in [6], 0.449 (inactive); in experiment [14], -0.812 (inactive).

On to `CC(CCC(=O)OC[C@H]1O[C@H](C#Cc2ccccc2)C=C[C@@H]1Oc1ccc(C)cc1)=NO[C@H](C)c1cn([C@@H]2COC[C@H]2O)nn1`, for which the composite z-score is 0.535 in experiment [1]; 0.042 in experiment [5]; -0.128 in [7]; 0.375 in experiment [8]; -0.151 in experiment [9]; -0.137 in experiment [10]. Besides, the composite z-score in experiment [11] is 0.261; in [12], -0.2; in experiment [13], -0.383; in experiment [15], 0.162; in experiment [16], -0.267; in [17] it was 0.238. The composite z-score in experiment [18] was found to be 0.22; in experiment [19], 0.285; in experiment [20] it was 0.203. Besides, the z-score in experiment [2] is -1.42 (inactive); in [3] it was -0.688 (inactive); in experiment [4], -0.0188 (inactive); in experiment [6], -0.342 (inactive); in experiment [14], -1.45 (inactive).

With `CCOC(=O)[C@H](Cc1ccccc1)NC(=O)CCC1CC(OC(=O)NCc2cccc3ccccc23)CC2(CCCC(COC(=O)NCc3ccc4c(c3)OCO4)O2)O1` (stereo not given in full), the composite z-score in experiment [1] was -0.0058; in experiment [5] it was 1.8; in experiment [7], -0.139; in experiment [8], 0.453; in [9], 0.227; in experiment [10] it was 0.104. In addition, the composite z-score is 0.216 in [11]; -0.0102 in [12]; -0.343 in [13]; 0.587 in [15]; -0.0333 in [16]; 0.179 in experiment [17]. Further, the figures for the composite z-score in experiment [18], in [19] and in [20] were 0.224, 0.141 and 0.325, respectively. Moreover, the z-score in [2] was 0.549 (inactive); in experiment [3] it was -0.02 (inactive); in experiment [4], 0.743 (inactive); in experiment [6], 0.951 (inactive); in experiment [14], 0.277 (inactive).

As for `CC(=O)OC[C@H]1O[C@H](CC=NOC[C@@H](O)[C@H]2O[C@@H]3OC(C)(C)O[C@@H]3[C@H]2O)C=C[C@@H]1OC(C)=O`, the composite z-score in [1] was 0.739; in experiment [5] it was 2.25; in [7], -0.0708; in [8], 0.441; in [9], 0.492; in [10] it was -0.0035. The composite z-score is 0.8 in experiment [11]; -0.0771 in [12]; -0.351 in experiment [13]; 0.771 in experiment [15]; 0.529 in experiment [16]; 0.317 in experiment [17]. The composite z-score in experiment [18] is 0.451; in [19] it was 0.375; in experiment [20], -0.115. The z-score in [2] was 0.561 (inactive); in experiment [3] it was 1.09 (inactive); in experiment [4] it was 0.541 (inactive); in experiment [6] it was 0.72 (inactive); in [14] it was -0.136 (inactive).
